Screening results from PubChem BioAssay.
Compounds with a hit are over-represented: about 12% of the library has one in this group of screens.
Pf growth 96h = P. falciparum growth inhibition at 96 hours. AID 504834. 320,000 tested, 6.9% active. Potency, µM (titrated, usually from 28.7 µM), for the others: top-dose activity change, negative = inhibition, actives largely listed as inhibitors. P. falciparum luciferase reporter growth, 96 h; note: % is set by controls: 0 for no effect and ±100 for the full control effect
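Two-generation exposure (96 h) targets delayed-death phenotype. Reporter parasites carrying integrated firefly luciferase, in red cells at 2% hematocrit and 0.05% parasitemia final, kept at 37 C, 5% CO2; luminescence loss indicates inhibition.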
Pf growth 48h = inhibits P. falciparum growth in the first generation, 48 h; P. falciparum luciferase growth in erythrocytes, 48 h; Potency, µM (series often up to 28.7 µM), for inactives: at the top dose activity change, negative = inhibition, hits mostly inhibitors; 310,000 tested, 5.9% active; note: % is set by controls: 0 for no effect and ±100 for the full control effect
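Here the parasites carry a stable luciferase gene and grow inside erythrocytes in Albumax-based RPMI medium with compound for one erythrocytic cycle. Activity is scored as loss of luminescent signal.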
AmpC inh detg = inhibitors of E. coli AmpC beta-lactamase with detergent; P00811; AmpC hydrolysis of nitrocefin, absorbance 480 nm, 0.01% Triton; Potency, µM (series often up to 114 µM), inactives show at the highest dose activity change, negative = inhibition, actives largely listed as inhibitors; 370,000 tested, 0.041% active; AID 485294;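 note: 0% = no-compound wells and -100% = no-enzyme wells; nearly all actives have a fitted effect of over 25% in size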
Target sequence (P00811 whole entry, looked up): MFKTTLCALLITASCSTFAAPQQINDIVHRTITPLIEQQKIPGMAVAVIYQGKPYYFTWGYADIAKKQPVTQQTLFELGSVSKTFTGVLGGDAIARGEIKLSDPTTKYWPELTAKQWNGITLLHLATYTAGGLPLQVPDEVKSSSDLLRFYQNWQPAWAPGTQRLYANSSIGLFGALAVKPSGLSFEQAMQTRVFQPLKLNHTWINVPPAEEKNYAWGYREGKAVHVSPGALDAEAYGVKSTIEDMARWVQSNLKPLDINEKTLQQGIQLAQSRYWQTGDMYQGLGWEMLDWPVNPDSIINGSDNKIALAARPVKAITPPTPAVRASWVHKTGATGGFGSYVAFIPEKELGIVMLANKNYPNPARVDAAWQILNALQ
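20 mM phosphate pH 7.0 + 0.01% (detergent screen) or 0.0001% Triton X-100; 5.3 nM AmpC reagent; cpd preinc 15 min RT; nitrocefin (800 uM stock) to start; A480 q20 s × 4 min; Activity was normalised to no-enzyme and no-compound control wells.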
AmpC no deterg = inhibitors of E. coli AmpC beta-lactamase without detergent | AmpC nitrocefin hydrolysis, absorbance 480 nm, 0.0001% Triton | 330,000 tested, 0.52% active | Potency, µM (highest dose often 57.1 µM), for inactives: at the highest dose activity change, negative = inhibition, most hits filed as inhibitors | P00811;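 note: plate controls were no compound for no effect and no enzyme for full effect; nearly all actives have a fitted effect of over 20% in size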
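20 mM phosphate pH 7.0 + 0.01% (detergent screen) or 0.0001% Triton X-100; 5.3 nM AmpC reagent; cpd preinc 15 min RT; nitrocefin (800 uM stock) to start; A480 q20 s × 4 min; Activity was normalised to no-enzyme and no-compound control wells.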
SARS PLpro yeast = inhibitors of SARS-CoV papain-like protease in yeast; S. cerevisiae expressing SARS-CoV PLpro, growth rescue; Potency, µM (highest dose often 32.9 µM), inactives show at the top dose activity, positive = growth rescue, usual class: activators; 330,000 tested, 0.19% active; calls by dose curve; note: 0% is about no effect; nearly all actives have a fitted effect of over 55% in size
Sm TGR inh = S. mansoni TGR enzyme inhibition; Q962Y6; purified TGR, DTNB reduction, TNB absorbance 405 nm; Potency, µM (top dose mostly 114 µM), inactives show at the top dose activity change, negative = inhibition, actives largely listed as inhibitors; 360,000 tested, 3% active; note: % is set by controls: 0 for no effect and ±100 for the full control effect; nearly all actives have a fitted effect of over 60% in size
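Kinetic colorimetric format: TGR-catalysed, NADPH-driven DTNB reduction monitored via TNB absorbance. Enzyme dispensed at 20 nM; compound exposure 15 min at room temperature before reaction start.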
Numbers without * were called inactive; i = inactive; ? = inconclusive; . = no result shown; [ ] = another dose, or the depositor's remark. Unless noted, calls come from the whole dose curve; as a rule, active = well fitted curve in the direction sought with a large enough effect; inconclusive = small, poorly fitted or top-dose-only effect, or another doubt; inactive = no such curve, though single readings can be large; an effect the other way counts as inactive or inconclusive. Potency is the fitted concentration of half-maximal effect.

SMILES	Pf growth 96h	Pf growth 48h	AmpC inh detg	AmpC no deterg	SARS PLpro yeast	Sm TGR inh
Cc1cccc(N2CCN(C(=O)C3CCN(S(=O)(=O)N4CCOCC4)CC3)CC2C)c1 (centres undefined)	-21%	-15%	-5%	117%	0%	48%
CCOc1ccccc1NC(=O)Cn1nnc2sc3c(c2c1=O)CCC(C(C)(C)C)C3 (centres undefined)	.	.	14%	.	.	5%
CCC(C)c1ccc(NC(=O)CN(C)CC(=O)Nc2cccc(OC)c2)cc1 (centres undefined)	?	12µM*	5%	110%	-20%	5%
CN(C)c1ccc(NC(=O)N2CCOCC2)cc1	?	6.6µM*	6%	-6%	-17%	-11%
O=C1CC2(CCN(C(=O)C3CC(=O)N(c4ccccc4)C3)CC2)Oc2ccccc21 (centres undefined)	9.3µM*	?	1%	25%	-1%	0%
COCCn1c(SCC(=O)c2ccc(OC)cc2)nc2cc(C(=O)NC3CCCC3)ccc2c1=O	.	.	3%	.	.	7%
COc1ccccc1N1CCN(c2nc3c(S(=O)(=O)c4ccccc4)nnn3c3ccc(Cl)cc23)CC1	.	.	-4%	.	.	-1%
COc1ccc(S(=O)(=O)NCc2cccnc2)cc1NC(=O)c1ccccc1	-23%	2%	2%	-13%	13%	-1%
CCCc1cc(NC(=O)CCl)n(-c2ccccc2)n1	?	?	-1%	-21%	0%	10µM*
CCc1nnc(NC(=O)Cc2ccc(S(=O)(=O)N3CCCCC3)cc2)s1	12µM*	12µM*	5%	-7%	0%	-17%
CCOc1ccccc1N(CC(=O)N/N=C/c1cc(Br)ccc1OC)S(C)(=O)=O	0%	-23%	?	67%	1%	-4%
CCOc1ccc(C2C=C(c3ccccc3)Nc3ncnn32)cc1 (centres undefined)	?	?	-9%	-21%	-1%	79µM*
Cc1ccc(OCC(=O)OC2=C(C(=O)c3ccccc3)N(C)S(=O)(=O)c3ccccc32)cc1	.	.	31%	.	.	32µM*
COc1ccc(CCNC(=O)c2cc(C(=O)c3cc(C)ccc3O)cn(CCc3ccc(OC)cc3)c2=O)cc1	3.3µM*	6.6µM*	-9%	-28%	6%	0%
CCCCN(CCCC)CC(O)Cn1cc(/C=C/C(=O)c2ccccc2)c2ccccc21 (centres undefined)	.	.	24%	.	.	6%
COc1ccc(C(C[N+](=O)[O-])c2c(-c3ccccc3)cc3ccccn23)cc1 (centres undefined)	5%[5.75 µM]	?	7%	-12%	13%	-30%
COc1ccc(S(=O)(=O)NNC(=O)c2ccc(-n3c(C)ccc3C)cc2)cc1	?	?	-15%	-50%	-1%	10µM*
CCOC(=O)c1c(O)cc(C)cc1Nc1ccccc1	?	-18%	-4%	-49%	-1%	-1%
COc1cccc(/C=C2\CCCCC2=O)c1	-2%	-7%	0%	-10%	-3%	-31%
CCCCOC(=O)c1ccc(NC(=S)NC(=O)c2ccco2)cc1	12µM*	?	11%	-34%	1%	?
O=C(NCCOc1ccccc1F)C1CCC(=O)N(CCc2cccc(F)c2)C1 (centres undefined)	15µM*	?	-2%	98%	3%	-14%
CCc1ccc(C(=O)c2cn(CC(=O)Nc3ccc(OC)c(Cl)c3)c3nc(C)ccc3c2=O)cc1	.	.	0%	.	.	-5%
COc1ccc(C2C=C(c3ccc(C)cc3)Nc3ncnn32)cc1 (centres undefined)	-4%[5.75 µM]	12µM*	-4%	-5%	-14%	28µM*
CC1=C(C(N)=O)C(c2cccs2)n2nc(-c3cccc(C)c3)nc2N1 (centres undefined)	10µM*	-17%	0%	1%	-1%	8%
O=c1c2oc3ccccc3c2n(Cc2ccccc2Cl)c(=O)n1Cc1ccc2c(c1)OCO2	.	.	-2%	.	.	-8%
SMILES	Pf growth 96h	Pf growth 48h	AmpC inh detg	AmpC no deterg	SARS PLpro yeast	Sm TGR inh
CCCn1c(C(C)Nc2nc(-c3ccc(C)cc3)cs2)nc2ccccc21 (centres undefined)	9.3µM*	?	-2%	-21%	6%	2%
COc1ccc(C)cc1NC(=O)CN1CCN(S(=O)(=O)c2ccc(C(C)C)cc2)CC1	30%	13µM*	?	-29%	2%	-13%
COc1cc(NC(=O)CCS(=O)(=O)c2ccc3c(c2)oc(=O)n3C)cc(OC)c1OC	2.3µM*	-29%	-5%	-15%	-1%	-25%
O=C(NCc1ccc[n+](CCCCS(=O)(=O)[O-])c1)c1ccc(OC(F)F)cc1	26%	-2%	5%	-8%	-3%	-7%
COc1ccc(NC(=O)CCn2c(=O)c3cccn3c3ccccc32)cc1	?	-11%	-2%	-34%	-1%	-1%
CCc1cc(CNC(=O)C2CCC(=O)N(CCc3cccc(F)c3)C2)on1 (centres undefined)	13µM*	3%	-3%	-2%	-4%	-3%
Cc1ccc(S(=O)(=O)Cc2ccc(C(=O)N3CCCC3)o2)cc1	-23%	.	8%	2%	4%	45µM*
COc1ccc(Cl)cc1NC(=O)CN1CCN(S(=O)(=O)N2CCOCC2)CC1	9%	-26%	2%	22%	1%	-13%
O=C(N/N=C/c1cc(Br)ccc1O)Nc1ccccc1	8.3µM*	?	-1%	?	-21%	-12%
c1ccc2c(N3CCCCCC3)nc(-c3ccncc3)nc2c1	203%	?	1%	3%	-34%	-5%
CCn1cc(C(=O)NCc2ccco2)c(=O)c2ccc(C)nc21	0%	-11%	0%	-8%	-2%	2%
Nc1c(Cl)c(Cl)nc(C(=O)OCC(=O)NCc2ccccc2)c1Cl	-10%	-22%	?	-27%	-4%	1%
CCSC1=C(C#N)C2(CCCCC2)C2=C(CC(C)(C)CC2=O)N1	?	15%	-1%	-17%	0%	13%
COc1ccc(N2Cc3ccc(C(=O)N/N=C\c4ccc(O)cc4O)cc3C2)cc1	?	11%	-2%	-47%	?	28µM*
CCOC(=O)C1CCCN(C(=O)c2ccc(-c3ccc([N+](=O)[O-])cc3)o2)C1 (centres undefined)	2%	47%	-20%	-1%	-44%	6.3µM*
O=C(O)C1C2C=CC(C2)C1C(=O)NCc1ccco1 (centres undefined)	-13%	-7%[5.75 µM]	-3%	0%[2.29 µM]	1%	-32%
CCOC(=O)N1CCN(CC(=O)Nc2ccc(Oc3ccccc3)cc2)CC1	.	7.4µM*	-2%	106%	1%	-17%
CN1C(=O)C(CC(=O)N2CCN(C(c3ccccc3)c3ccccc3)CC2)N(C)C1=O (centres undefined)	?	12µM*	?	111%	7%	0%
